# Laboratory results from PMC7862700, “An all-to-all approach to the identification of sequence-specific readers for epigenetic DNA modifications on cytosine”.
# Assays:
# Assay in all cases: DAPPL (digital affinity profiling via proximity ligation, sequencing); 10 mM Tris-HCl pH 7.5, 50 mM NaCl, 1 mM DTT, 4% glycerol, room temperature, 30 min; GST-TFs on glutathione beads, 16-mer random dsDNA library, 0.1% formaldehyde crosslink after washing; high values mean tight binding
# [1] = biological target: T1, FEV (Homo sapiens, UniProt Q99581 1-238); settings: protein: recombinant; tags: N-terminal GST; dsDNA, one strand shown
# T1 sequence: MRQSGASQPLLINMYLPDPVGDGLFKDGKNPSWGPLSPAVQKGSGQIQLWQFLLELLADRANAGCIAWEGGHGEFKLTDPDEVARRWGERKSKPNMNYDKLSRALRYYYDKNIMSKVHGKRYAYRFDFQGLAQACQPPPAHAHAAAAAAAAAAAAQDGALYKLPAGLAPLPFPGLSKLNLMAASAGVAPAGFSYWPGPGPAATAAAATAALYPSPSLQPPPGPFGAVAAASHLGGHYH
# Method in brief: (§1)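 Binding signal is defined as a hexamer's read frequency for one factor over its frequency for the tag-only sample. To obtain reads, GST-fused human transcription factors were expressed in yeast, captured on glutathione beads, barcoded with DNA and pooled with that sample. Pools met 200 nmole of a 16-mer random double-stranded DNA library in Tris/NaCl/DTT/glycerol buffer for 30 min at room temperature before washing, 0.1% formaldehyde crosslinking, proximity ligation (BsaI/T4 ligase, 1 h, 37 °C), PCR and Illumina NextSeq500 sequencing.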
# [2] = biological target: ETV5 (Homo sapiens, UniProt P41161 1-510); settings: protein: recombinant; tags: N-terminal GST; dsDNA, one strand shown
# Chain of ETV5 (P41161 whole entry): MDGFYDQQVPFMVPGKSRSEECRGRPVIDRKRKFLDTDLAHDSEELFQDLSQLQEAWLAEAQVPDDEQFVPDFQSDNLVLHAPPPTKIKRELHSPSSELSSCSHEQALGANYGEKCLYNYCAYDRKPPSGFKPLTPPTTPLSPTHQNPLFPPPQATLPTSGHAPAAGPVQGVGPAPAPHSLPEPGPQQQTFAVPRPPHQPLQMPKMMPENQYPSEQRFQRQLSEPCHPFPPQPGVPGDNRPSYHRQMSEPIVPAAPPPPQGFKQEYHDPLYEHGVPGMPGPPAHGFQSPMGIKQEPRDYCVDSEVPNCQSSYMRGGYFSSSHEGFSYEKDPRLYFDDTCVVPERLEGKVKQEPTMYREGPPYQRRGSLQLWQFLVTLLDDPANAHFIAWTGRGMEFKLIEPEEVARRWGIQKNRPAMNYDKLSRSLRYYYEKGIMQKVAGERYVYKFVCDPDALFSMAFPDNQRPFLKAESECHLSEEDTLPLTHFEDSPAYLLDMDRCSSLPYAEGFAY
# Method in brief: as §1
# [3] = biological target: HSF1 (Homo sapiens, UniProt Q00613 1-529); settings: protein: recombinant; tags: N-terminal GST; chain copies: 3; dsDNA, one strand shown
# Chain of HSF1 (Q00613 whole entry): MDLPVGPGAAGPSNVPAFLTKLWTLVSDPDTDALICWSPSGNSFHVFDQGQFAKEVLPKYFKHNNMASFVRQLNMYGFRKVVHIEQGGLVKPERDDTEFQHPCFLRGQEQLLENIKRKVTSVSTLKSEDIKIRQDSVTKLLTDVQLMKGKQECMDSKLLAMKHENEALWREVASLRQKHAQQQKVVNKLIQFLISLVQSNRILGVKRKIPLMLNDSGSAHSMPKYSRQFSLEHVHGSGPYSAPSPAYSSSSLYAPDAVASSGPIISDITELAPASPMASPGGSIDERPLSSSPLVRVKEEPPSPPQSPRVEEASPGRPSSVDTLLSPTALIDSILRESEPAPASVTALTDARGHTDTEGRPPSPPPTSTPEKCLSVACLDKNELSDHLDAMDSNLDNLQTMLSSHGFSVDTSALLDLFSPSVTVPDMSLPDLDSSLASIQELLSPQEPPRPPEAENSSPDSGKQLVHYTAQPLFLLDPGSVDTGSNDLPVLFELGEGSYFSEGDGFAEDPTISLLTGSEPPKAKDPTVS
# Method in brief: as §1
# [4] = biological target: T2, SPIC (Homo sapiens, UniProt Q8N5J4 1-248); settings: protein: recombinant; tags: N-terminal GST; dsDNA, one strand shown
# T2 sequence: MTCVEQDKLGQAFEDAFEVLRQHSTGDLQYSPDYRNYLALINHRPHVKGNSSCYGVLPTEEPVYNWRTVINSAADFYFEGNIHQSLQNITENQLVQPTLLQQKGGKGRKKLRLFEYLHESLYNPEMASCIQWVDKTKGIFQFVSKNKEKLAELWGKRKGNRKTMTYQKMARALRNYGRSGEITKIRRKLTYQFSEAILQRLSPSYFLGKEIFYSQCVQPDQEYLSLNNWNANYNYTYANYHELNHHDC
# Method in brief: as §1
# [5] = biological target: ELF4 (Homo sapiens, UniProt Q99607 1-663); settings: protein: recombinant; tags: N-terminal GST; dsDNA, one strand shown
# Chain of ELF4 (Q99607 whole entry): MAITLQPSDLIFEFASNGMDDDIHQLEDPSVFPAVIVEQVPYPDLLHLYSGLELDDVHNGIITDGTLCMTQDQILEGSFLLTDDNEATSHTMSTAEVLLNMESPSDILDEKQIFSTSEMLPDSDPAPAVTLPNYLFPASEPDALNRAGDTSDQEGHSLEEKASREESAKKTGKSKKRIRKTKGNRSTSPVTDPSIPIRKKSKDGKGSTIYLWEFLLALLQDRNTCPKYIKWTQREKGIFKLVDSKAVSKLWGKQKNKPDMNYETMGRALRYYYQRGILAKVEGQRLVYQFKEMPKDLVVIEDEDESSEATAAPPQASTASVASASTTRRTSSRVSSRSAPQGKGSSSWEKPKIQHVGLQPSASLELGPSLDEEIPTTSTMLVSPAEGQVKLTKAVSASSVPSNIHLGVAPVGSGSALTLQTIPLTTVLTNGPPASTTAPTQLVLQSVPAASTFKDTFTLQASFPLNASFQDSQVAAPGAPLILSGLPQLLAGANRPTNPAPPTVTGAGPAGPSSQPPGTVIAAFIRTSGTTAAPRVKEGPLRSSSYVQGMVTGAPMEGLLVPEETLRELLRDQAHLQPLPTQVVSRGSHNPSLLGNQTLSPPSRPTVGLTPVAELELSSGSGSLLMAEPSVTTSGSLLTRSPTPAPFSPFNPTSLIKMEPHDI
# Method in brief: as §1
# [6] = biological target: T3, ELK4 (Homo sapiens, UniProt P28324-2 1-405); settings: protein: recombinant; tags: N-terminal GST; dsDNA, one strand shown
# T3 sequence: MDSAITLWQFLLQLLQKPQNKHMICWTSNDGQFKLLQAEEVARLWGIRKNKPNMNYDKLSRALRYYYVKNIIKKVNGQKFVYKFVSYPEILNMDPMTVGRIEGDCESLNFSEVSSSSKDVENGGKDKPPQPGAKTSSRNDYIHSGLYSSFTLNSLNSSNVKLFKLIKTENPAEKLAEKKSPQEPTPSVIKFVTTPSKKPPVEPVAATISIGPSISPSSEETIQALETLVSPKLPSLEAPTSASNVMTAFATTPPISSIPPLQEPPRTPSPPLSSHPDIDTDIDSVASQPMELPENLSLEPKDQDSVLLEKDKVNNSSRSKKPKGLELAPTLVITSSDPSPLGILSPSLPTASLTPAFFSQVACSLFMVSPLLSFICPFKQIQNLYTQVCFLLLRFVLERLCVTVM
# Method in brief: as §1
# [7] = biological target: T4, ETV2 (Homo sapiens, UniProt O00321 1-342); settings: protein: recombinant; tags: N-terminal GST; dsDNA, one strand shown
# T4 sequence: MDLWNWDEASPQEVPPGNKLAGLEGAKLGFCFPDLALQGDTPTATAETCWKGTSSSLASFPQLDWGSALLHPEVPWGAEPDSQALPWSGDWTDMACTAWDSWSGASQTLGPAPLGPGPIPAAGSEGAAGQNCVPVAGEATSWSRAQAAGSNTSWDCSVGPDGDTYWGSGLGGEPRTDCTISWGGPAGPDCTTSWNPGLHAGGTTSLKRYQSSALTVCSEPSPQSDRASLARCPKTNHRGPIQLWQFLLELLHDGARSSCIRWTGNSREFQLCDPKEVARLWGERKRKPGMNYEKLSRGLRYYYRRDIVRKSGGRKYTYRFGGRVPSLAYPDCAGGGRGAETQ
# Method in brief: as §1
# [8] = biological target: T5, ELF3 (Homo sapiens, UniProt P78545 1-371); settings: protein: recombinant; tags: N-terminal GST; dsDNA, one strand shown
# T5 sequence: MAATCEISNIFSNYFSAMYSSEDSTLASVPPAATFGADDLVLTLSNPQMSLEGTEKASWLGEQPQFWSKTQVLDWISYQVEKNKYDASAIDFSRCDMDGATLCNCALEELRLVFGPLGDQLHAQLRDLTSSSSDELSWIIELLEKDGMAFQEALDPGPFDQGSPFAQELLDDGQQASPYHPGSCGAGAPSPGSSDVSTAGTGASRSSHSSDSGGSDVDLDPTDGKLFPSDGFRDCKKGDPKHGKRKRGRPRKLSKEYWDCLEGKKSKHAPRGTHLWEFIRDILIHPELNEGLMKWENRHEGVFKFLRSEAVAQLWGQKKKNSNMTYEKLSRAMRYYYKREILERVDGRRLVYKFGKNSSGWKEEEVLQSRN
# Method in brief: as §1
# [9] = biological target: CRX (Homo sapiens, UniProt O43186 1-299); settings: protein: recombinant; tags: N-terminal GST; dsDNA, one strand shown
# Chain of CRX (O43186 whole entry): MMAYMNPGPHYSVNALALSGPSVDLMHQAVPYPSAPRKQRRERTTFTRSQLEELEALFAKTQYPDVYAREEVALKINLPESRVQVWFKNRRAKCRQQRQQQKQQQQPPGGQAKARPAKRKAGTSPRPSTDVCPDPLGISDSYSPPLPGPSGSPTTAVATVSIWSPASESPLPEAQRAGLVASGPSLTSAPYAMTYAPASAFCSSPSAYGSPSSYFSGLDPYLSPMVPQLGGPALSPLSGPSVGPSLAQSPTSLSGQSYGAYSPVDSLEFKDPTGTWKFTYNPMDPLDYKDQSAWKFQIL
# Method in brief: as §1
# [10] = biological target: ETV1 (Homo sapiens, UniProt P50549 1-477); settings: protein: recombinant; tags: N-terminal GST; dsDNA, one strand shown
# Chain of ETV1 (P50549 whole entry): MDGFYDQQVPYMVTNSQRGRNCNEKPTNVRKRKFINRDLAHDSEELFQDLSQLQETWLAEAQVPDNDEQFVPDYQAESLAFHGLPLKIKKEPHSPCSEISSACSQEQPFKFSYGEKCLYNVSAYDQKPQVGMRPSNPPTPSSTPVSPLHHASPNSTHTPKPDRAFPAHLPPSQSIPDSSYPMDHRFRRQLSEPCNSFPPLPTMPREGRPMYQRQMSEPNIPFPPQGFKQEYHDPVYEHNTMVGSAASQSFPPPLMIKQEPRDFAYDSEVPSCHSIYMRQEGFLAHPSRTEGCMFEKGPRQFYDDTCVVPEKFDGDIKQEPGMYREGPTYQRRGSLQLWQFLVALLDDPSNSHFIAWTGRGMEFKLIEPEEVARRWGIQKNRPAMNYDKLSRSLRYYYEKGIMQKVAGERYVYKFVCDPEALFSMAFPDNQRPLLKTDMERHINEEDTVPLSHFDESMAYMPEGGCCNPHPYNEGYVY
# Method in brief: as §1
# [11] = biological target: T6, ERF (Homo sapiens, UniProt P50548 1-548); settings: protein: recombinant; tags: N-terminal GST; dsDNA, one strand shown
# T6 sequence: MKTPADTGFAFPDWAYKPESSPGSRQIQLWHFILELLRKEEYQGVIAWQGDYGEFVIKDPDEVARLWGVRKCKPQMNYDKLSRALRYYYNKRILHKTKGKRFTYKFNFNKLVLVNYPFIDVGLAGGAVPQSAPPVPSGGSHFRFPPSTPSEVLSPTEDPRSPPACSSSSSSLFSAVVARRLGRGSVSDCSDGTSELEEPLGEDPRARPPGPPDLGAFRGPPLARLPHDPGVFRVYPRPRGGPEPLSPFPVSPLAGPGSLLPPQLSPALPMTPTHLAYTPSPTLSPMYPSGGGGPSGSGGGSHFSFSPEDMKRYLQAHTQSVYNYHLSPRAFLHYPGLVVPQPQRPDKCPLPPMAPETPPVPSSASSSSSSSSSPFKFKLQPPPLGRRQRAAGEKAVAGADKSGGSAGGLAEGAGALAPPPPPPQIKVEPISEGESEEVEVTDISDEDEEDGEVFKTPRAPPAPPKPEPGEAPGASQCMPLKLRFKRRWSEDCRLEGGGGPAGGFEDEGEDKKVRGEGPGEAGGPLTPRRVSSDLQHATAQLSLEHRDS
# Method in brief: as §1
# [12] = biological target: T7, ETV3L (Homo sapiens, UniProt Q6ZN32 1-361); settings: protein: recombinant; tags: N-terminal GST; dsDNA, one strand shown
# T7 sequence: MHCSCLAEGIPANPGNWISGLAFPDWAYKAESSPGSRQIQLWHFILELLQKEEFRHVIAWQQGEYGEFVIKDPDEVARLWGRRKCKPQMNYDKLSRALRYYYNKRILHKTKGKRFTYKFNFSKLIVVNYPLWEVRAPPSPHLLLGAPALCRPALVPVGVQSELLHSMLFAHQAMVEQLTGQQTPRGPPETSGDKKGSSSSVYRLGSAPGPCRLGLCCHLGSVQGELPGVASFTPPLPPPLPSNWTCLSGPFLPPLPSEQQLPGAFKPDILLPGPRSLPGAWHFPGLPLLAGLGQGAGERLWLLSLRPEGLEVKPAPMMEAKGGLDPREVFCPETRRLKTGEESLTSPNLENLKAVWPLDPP
# Method in brief: as §1
# [13] = biological target: T8, ETS2 (Homo sapiens, UniProt P15036 1-469); settings: protein: recombinant; tags: N-terminal GST; dsDNA, one strand shown
# T8 sequence: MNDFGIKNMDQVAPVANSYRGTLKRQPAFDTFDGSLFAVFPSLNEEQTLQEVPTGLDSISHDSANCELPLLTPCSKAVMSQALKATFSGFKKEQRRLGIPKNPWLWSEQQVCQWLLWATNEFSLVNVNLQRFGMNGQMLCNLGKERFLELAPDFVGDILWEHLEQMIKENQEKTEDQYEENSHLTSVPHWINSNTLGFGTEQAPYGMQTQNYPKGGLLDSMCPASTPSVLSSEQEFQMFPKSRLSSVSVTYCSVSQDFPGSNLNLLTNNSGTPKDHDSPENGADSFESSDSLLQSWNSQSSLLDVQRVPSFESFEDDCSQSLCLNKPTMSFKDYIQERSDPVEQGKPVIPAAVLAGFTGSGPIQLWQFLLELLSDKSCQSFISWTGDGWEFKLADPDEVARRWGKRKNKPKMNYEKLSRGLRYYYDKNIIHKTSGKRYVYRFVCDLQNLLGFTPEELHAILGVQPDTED
# Method in brief: as §1
# [14] = biological target: T9, SPDEF (Homo sapiens, UniProt O95238 1-335); settings: protein: recombinant; tags: N-terminal GST; dsDNA, one strand shown
# T9 sequence: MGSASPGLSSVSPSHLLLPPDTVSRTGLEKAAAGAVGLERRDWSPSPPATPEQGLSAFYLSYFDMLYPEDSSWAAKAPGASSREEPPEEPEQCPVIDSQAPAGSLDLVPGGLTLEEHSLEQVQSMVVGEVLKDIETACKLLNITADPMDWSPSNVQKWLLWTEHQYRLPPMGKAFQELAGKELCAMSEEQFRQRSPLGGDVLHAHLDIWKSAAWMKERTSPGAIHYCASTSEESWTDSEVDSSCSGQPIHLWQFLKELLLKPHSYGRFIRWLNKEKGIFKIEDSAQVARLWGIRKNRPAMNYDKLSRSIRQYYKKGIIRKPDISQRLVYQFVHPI
# Method in brief: as §1
# [15] = biological target: T10, ETV7 (Homo sapiens, UniProt Q9Y603 1-341); settings: protein: recombinant; tags: N-terminal GST; dsDNA, one strand shown
# T10 sequence: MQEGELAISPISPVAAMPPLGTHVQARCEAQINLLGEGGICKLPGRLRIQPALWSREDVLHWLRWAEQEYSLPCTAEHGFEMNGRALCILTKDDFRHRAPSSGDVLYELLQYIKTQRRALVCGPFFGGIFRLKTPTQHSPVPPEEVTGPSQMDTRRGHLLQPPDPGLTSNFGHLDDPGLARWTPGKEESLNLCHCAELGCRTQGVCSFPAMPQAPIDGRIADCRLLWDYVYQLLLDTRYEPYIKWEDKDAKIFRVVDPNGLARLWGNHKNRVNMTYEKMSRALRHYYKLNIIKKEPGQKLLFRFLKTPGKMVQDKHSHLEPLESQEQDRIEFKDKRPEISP
# Method in brief: as §1
# [16] = biological target: T11, ELF5 (Homo sapiens, UniProt Q9UKW6-2 1-255); settings: protein: recombinant; tags: N-terminal GST; dsDNA, one strand shown
# T11 sequence: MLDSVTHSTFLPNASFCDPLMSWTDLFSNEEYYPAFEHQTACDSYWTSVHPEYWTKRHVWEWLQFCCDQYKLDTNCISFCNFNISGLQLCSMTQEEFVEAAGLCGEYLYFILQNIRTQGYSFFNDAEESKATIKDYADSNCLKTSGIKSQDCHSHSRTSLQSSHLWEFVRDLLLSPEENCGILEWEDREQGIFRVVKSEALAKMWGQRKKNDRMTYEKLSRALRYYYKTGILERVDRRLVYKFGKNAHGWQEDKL
# Method in brief: as §1
# [17] = biological target: T12, ETV3 (Homo sapiens, UniProt P41162-2 1-143); settings: protein: recombinant; tags: N-terminal GST; dsDNA, one strand shown
# T12 sequence: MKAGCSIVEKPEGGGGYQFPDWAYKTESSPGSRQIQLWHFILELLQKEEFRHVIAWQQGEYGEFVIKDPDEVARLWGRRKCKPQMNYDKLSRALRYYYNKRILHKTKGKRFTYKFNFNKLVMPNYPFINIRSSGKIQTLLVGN
# Method in brief: as §1
# [18] = biological target: ETV6 (Homo sapiens, UniProt P41212 1-452); settings: protein: recombinant; tags: N-terminal GST; dsDNA, one strand shown
# Chain of ETV6 (P41212 whole entry): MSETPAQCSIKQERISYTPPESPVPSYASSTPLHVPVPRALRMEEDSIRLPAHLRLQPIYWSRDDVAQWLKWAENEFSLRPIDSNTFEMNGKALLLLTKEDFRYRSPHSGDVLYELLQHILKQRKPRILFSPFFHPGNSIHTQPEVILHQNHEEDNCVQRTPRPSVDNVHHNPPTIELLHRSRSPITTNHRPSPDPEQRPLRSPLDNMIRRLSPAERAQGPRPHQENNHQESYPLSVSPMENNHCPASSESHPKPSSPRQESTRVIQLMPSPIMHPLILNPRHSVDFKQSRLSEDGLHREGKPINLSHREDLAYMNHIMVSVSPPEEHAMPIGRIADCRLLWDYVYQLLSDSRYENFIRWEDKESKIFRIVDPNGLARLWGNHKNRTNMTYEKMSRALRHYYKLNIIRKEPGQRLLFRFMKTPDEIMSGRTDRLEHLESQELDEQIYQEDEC
# Method in brief: as §1
sequence,measurement,setting,value
CTTTGC,binding signal,[1],"1.19 fold enrichment (6-mer frequency, TF over GST control)"
same,binding signal,[2],"1.32 fold enrichment (6-mer frequency, TF over GST control)"
same,binding signal,[3],"1.25 fold enrichment (6-mer frequency, TF over GST control)"
same,binding signal,[4],"1.45 fold enrichment (6-mer frequency, TF over GST control)"
same,binding signal,[5],"1.36 fold enrichment (6-mer frequency, TF over GST control)"
same,binding signal,[6],"1.32 fold enrichment (6-mer frequency, TF over GST control)"
same,binding signal,[7],"1.4 fold enrichment (6-mer frequency, TF over GST control)"
same,binding signal,[8],"1.46 fold enrichment (6-mer frequency, TF over GST control)"
same,binding signal,[9],"1.33 fold enrichment (6-mer frequency, TF over GST control)"
same,binding signal,[10],"1.35 fold enrichment (6-mer frequency, TF over GST control)"
same,binding signal,[11],"1.32 fold enrichment (6-mer frequency, TF over GST control)"
same,binding signal,[12],"1.33 fold enrichment (6-mer frequency, TF over GST control)"
same,binding signal,[13],"1.34 fold enrichment (6-mer frequency, TF over GST control)"
same,binding signal,[14],"1.24 fold enrichment (6-mer frequency, TF over GST control)"
same,binding signal,[15],"1.28 fold enrichment (6-mer frequency, TF over GST control)"
same,binding signal,[16],"1.29 fold enrichment (6-mer frequency, TF over GST control)"
same,binding signal,[17],"1.37 fold enrichment (6-mer frequency, TF over GST control)"
same,binding signal,[18],"1.18 fold enrichment (6-mer frequency, TF over GST control)"
